Data as given in the supplement of paper PMC10121225.
Structures can show the parent of a compound that is named as a salt.

tested on: hN + hpA co-culture (H1 iNGN2 human neurons + human primary astrocytes); assay: presynaptic density (SYNAPSIN1 puncta per MAP2 neurite area), Z-score vs DMSO controls; higher = more presynaptic puncta (synapse-promoting); details: 3 µM; 72 h
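Also: immunostained co-cultures imaged by high-content microscopy, Z-score per plate against mean and SD of 0.1% DMSO wells, compounds added on differentiation day 18, analysed day 21.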

| SMILES | presynaptic density (Z-score) |
| --- | --- |
| COc1cc(CCc2cc(NC(=O)c3ccc(N4CC(C)NC(C)C4)cc3)n[nH]2)cc(OC)c1 (stereo not drawn) | -0.132 |
| C[C@H]1COC2=C1C(=O)C(=O)c1c2ccc2c1CCCC2(C)C | 0.405 |
| COc1cc(OC)c(NC(=O)Nc2cc(C)on2)cc1Cl | -0.694 |
| NS(=O)(=O)C#Cc1ccccc1 [2-Phenylethynesulfonamide] | 0.148 |
| N#CC(=C(N)Sc1ccccc1N)C(C#N)=C(N)Sc1ccccc1N [1,4-Diamino-2,3-dicyano-1,4-bis[2-aminophenylthio]butadiene] | -0.048 |
| COc1cc2c(cc1OC)[C@@H]1Cc3ccc(OC)c(OC)c3CN1CC2 [Rotundine] | -0.985 |
| Cn1c(N2CCCCS2(=O)=O)nc(C(=O)NCc2ccc(F)cc2)c(O)c1=O | -1.68 |
| COc1ccc2cc([C@H](C)C(=O)O)ccc2c1 [Naproxen] | -1.04 |
| CCc1c(C(=O)NCCc2ccc(N3CCCCC3)cc2)[nH]c2ccc(Cl)cc12 | -0.684 |
| O=C(c1ccc(Nc2nccc(-c3cc4ccccc4s3)n2)cc1)N1CCC(N2CCCC2)CC1 | 0.27 |
| Cc1cc(NC(=O)Nc2ccc(N(C)C)cc2)c2cc(F)cc(F)c2n1 | 0.301 |
| CS(=O)(=O)c1cccc(CNc2nc(Nc3ccc4c(c3)CCC(=O)N4)ncc2C(F)(F)F)c1 | 1.04 |
| O=C(Nc1ccncc1)c1cc([N+](=O)[O-])ccc1Cl [2-Chloro-5-nitro-N-4-pyridinylbenzamide] | 0.702 |
| C1=N/C2=N/c3ccc(OCCN4CCCC4)c(c3)COC/C=C/COCc3cccc(c3)C(=C1)N2 [Pacritinib (SB1518)] | -1.08 |
| CC1COCCN1c1cc(C2(S(C)(=O)=O)CC2)nc(-c2cccc3[nH]ccc23)n1 (stereo not drawn) | 0.445 |
| CC(C)OC(=O)OCOP(=O)(CO[C@H](C)Cn1cnc2c(N)ncnc21)OCOC(=O)OC(C)C [Tenofovir Disoproxil Fumarate] | 0.611 |
| C#Cc1cccc(Nc2ncnc3cc4c(cc23)OCCOCCOCCO4)c1 [Icotinib] | -0.0135 |
| COc1nc(C)cnc1NS(=O)(=O)c1cccnc1-c1ccc(-c2nnco2)cc1 [Zibotentan (ZD4054)] | -1.1 |
| CC(C)NCCCn1c(Sc2cc3c(cc2I)OCO3)nc2c(N)ncnc21 | -0.039 |

| SMILES | presynaptic density (Z-score) |
| --- | --- |
| CNC(=O)c1ccc(N2C(=S)N(c3ccc(C#N)c(C(F)(F)F)c3)C(=O)C2(C)C)cc1F [Enzalutamide (MDV3100)] | 0.664 |
| O=C(O)c1cccc(-c2noc(-c3ccccc3F)n2)c1 [Ataluren (PTC124)] | -0.0102 |
| C[C@H]1COC2(CCN(c3nc(=O)c4cc(C(F)(F)F)cc([N+](=O)[O-])c4s3)CC2)O1 (racemic) [BTZ043 Racemate] | 0.635 |
| Cc1cnc(NC(=O)Nc2cc(Br)c(C)cc2OC[C@@H]2CNCCO2)cn1 | -0.602 |
| CNC(=C[N+](=O)[O-])NCCSCc1ccc(CN(C)C)o1 [Ranitidine] | -0.33 |
| Oc1cc(O)cc(/C=C/c2ccc(O)c(O)c2)c1 [Piceatannol] | -0.0151 |
| CC(C)CC(=O)Nc1n[nH]c2c1CN(C(=O)C1CCN(C)CC1)C2(C)C | -2.75 |
| CC[C@@H]1C(=O)N(C)c2cnc(Nc3ccc(C(=O)NC4CCN(C)CC4)cc3OC)nc2N1C1CCCC1 | -2.32 |
| CCCSc1nc(N[C@@H]2C[C@H]2c2ccc(F)c(F)c2)c2nnn([C@@H]3C[C@H](OCCO)[C@@H](O)[C@H]3O)c2n1 [Ticagrelor] | -0.848 |
| CC(C)NCC(O)COc1cccc2ccccc12 (stereo not drawn) [Propranolol HCl] | 0.278 |
| CCc1c2c(nc3ccc(OC(=O)N4CCC(N5CCCCC5)CC4)cc13)-c1cc3c(c(=O)n1C2)COC(=O)C3(O)CC (stereo not drawn) [Irinotecan HCl Trihydrate_Selleck] | -0.772 |
| C[C@@H]1CN(CC(=O)Nc2ccc3c(c2)Cc2cccc(-c4cc(=O)cc(N5CCOCC5)o4)c2S3)C[C@H](C)O1 | -1.12 |
| C=CCc1cccc(C=NNC(=O)CN2CCN(Cc3ccccc3)CC2)c1O | -1.87 |
| CC(C)(C)c1cc(C(C)(C)C)c(NC(=O)c2c[nH]c3ccccc3c2=O)cc1O [Ivacaftor (VX-770)] | 0.324 |
| COc1ccc(CC(C)NCC(O)c2ccc(O)c(NC=O)c2)cc1 (stereo not drawn) | 0.254 |
| C=CC(=O)N1CCC[C@@H](n2nc(-c3ccc(Oc4ccccc4)cc3)c3c(N)ncnc32)C1 | -0.341 |
| C[C@@H]1C(=O)O[C@H]2C[C@@]34[C@H]5C[C@@H](C(C)(C)C)[C@]36[C@@H](OC(=O)[C@@H]6O)O[C@@]4(C(=O)O5)[C@]21O | -0.498 |
| CCOc1ccc(Cc2cc([C@@H]3O[C@H](CO)[C@@H](O)[C@H](O)[C@H]3O)ccc2Cl)cc1 [Dapagliflozin] | 0.756 |
| Nc1cccc(-c2cc3c(Oc4cccc(O)c4)ncnc3[nH]2)c1 | 0.148 |
